Compounds without any hit were thinned out: in the full panel of roughly 83,000, 20% have a hit.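 Assay: single dose, 48 h. Readout: percent growth (0 = no net growth; negative = cell death). Active: <10.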 A number with no mark means an inactive call. Active and inactive are the calls of the source.
The molecules below were run on MDA-MB-435 melanoma (assay: NCI-60 one-dose screen, 48 h (100 = growth as untreated, 0 = no growth, -100 = all killed)). Settings: 10 µM unless noted.

Structure (SMILES)	growth
COC(=O)c1cc2oc(/C=N\NC(=O)c3cc4oc(C)c(C)c4[nH]3)cc2[nH]1	96.6%
COc1cccc(-c2nc(-c3ccc(N)cc3)co2)c1	93.3%
CC(=O)c1nn(-c2ccccc2)c(=Nc2ccccc2)cc1C	112%
COc1cc(/C=C2\CN(S(=O)(=O)c3ccc(C)cc3)C/C(=C\c3cc(CN4CCOCC4)c(O)c(OC)c3)C2=O)cc(CN2CCOCC2)c1O	-19.7% (active)
CCOc1cc(/C=C/C(=O)C(C(=O)/C=C/c2ccc(OC(=O)CNc3nnc(C)s3)c(OCC)c2)C(=O)CNc2nnc(C)s2)ccc1OC(=O)CNc1nnc(C)s1	-8.14% (active)
O=C(N/N=C/c1cccc([N+](=O)[O-])c1)c1ccc(Br)o1	106%
O=C(CN1CCN(c2ccc(Cl)cc2)CC1)N1CCN(c2nnc(-c3ccccc3)c(-c3ccccc3)n2)CC1	48.8%
O=C1CNc2cc(Cl)ccc2N1	114%
Cc1cnc2nc(-c3ccc(N(C)C)cc3)cn2c1	96.3%
CCCCNCCCN(CCCC)CCCNCCCC	94.3%
C/C(=C\CCc1ccoc1)CC/C=C(\C)CCCC1COC(=O)C1 (centres undefined)	88.8%
O=C(c1ccccc1)c1ccc(Oc2ccc([N+](=O)[O-])cc2[N+](=O)[O-])cc1	-43.7% (active)
OCCN1CCN(CCCN2c3ccccc3Sc3ccc(C(F)(F)F)cc32)CC1	-46.1% (active)
COP(=O)(OC)C(c1ccc(O)cc1)(c1ccc(O)cc1)c1ccc(O)cc1	118%
CC(=O)N1N=C(c2ccc(Nc3nc(NCCO)nc(NCCO)n3)cc2)CC1c1ccc(Cl)cc1 (centres undefined)	101%
[N-]=[N+]=NCc1cccc(/C(O)=C/C(=O)C(=O)O)c1	140%
O=C(COc1cccc(/C=C2\Cc3ccccc3C2=O)c1)c1ccc(Cl)cc1	114%
O=[N+]([O-])c1ccc(N=Nc2c(Cl)cc(O)cc2Cl)cc1	-24.4% (active)
O=c1c2ccccc2c2nccn2c2cc(Cl)ccc12	94.5%
CCN(CC)CCCCCCCNc1c2ccc(Cl)cc2nc2ccc(OC)cc12	-78.9% (active)

Structure (SMILES)	growth
COc1cccc(C2=NN(C(C)=O)C(c3cc(OC)c(OC)c(OC)c3)C2)c1 (centres undefined)	-28.2% (active)
O=C(c1ccccc1)C(CN1CCCCC1)c1ccccc1 (centres undefined)	23.9%
Nc1ccn(C2O[C@H](CO)[C@@H](O)[C@@H]2O)c(=O)n1 (some centres undefined)	45.3%
O=C(Nc1cccc(Cl)c1)Nc1cccc(Cl)c1	88.8%
COc1cccc(N2CCN(c3cccc(C)n3)CC2)c1	95.1%
Cc1cn(C(C=O)OC(C=O)CO)c(=O)[nH]c1=O (centres undefined)	106%
CCOC(=O)CCC(=O)O[C@H]1[C@H](O[C@@H]2[C@@H](C)[C@H](O[C@H]3C[C@@](C)(OC)[C@@H](O)[C@H](C)O3)[C@@H](C)C(=O)O[C@H](CC)[C@@](C)(O)[C@H](O)[C@@H](C)C(=O)[C@H](C)C[C@@]2(C)O)O[C@H](C)C[C@@H]1N(C)C	105%
O=C(CNc1ccc2c(c1)C(=O)c1ccccc1C2=O)Nc1ccc2c(c1)C(=O)c1ccccc1C2=O	-82.4% (active)
O=c1[nH]c(N2CCC(Cc3ccccc3)CC2)nc2sc3c(c12)CCCC3	102%
Cn1cc(NC(=O)Nc2cc(C(=O)O)n(C)c2)cc1C(=O)O	115%
O=C(CN1CCN(c2ccc(Cl)cc2)CC1)N1CCN(c2nnc(-c3ccc(Cl)cc3)c(-c3ccc(Cl)cc3)n2)CC1	73.4%
O=C(Nc1ccc(Cl)cc1)Nc1ccccc1CNc1nc(Nc2ccc(OCCN3CCCC3)cc2)ncc1Cl	-28.9% (active)
CCCCCCCCCCOC(C)=O	106%
CCN(CC)CCNCC(=O)Oc1ccc(/C=C/C(=O)CC(=O)/C=C/c2ccc(OC(=O)CNCCN(CC)CC)c(OC)c2)cc1OC	-30% (active)
CC(=O)N1N=C(c2ccc(C(F)(F)F)cc2)CC1c1ccc2c(c1)OCO2 (centres undefined)	78.2%
O=C1CSC(c2ccccc2O)N1c1nnc(Cn2ccnc2)o1 (centres undefined)	13.4%
O=C(/C=C/c1cccc(Nc2ccnc3cc(Cl)ccc23)c1)c1ccc(Cl)cc1	56.9%
CC(NNC(=S)N1CCCCCC1)c1ccc2ccccc2n1 (centres undefined)	40.6%
O=C(Nc1nc(-c2ccc(Cl)cc2)cs1)c1cc(-c2ccc(Br)cc2)nc2ccc(Cl)cc12	-21.6% (active)

From PubChem BioAssay (NCI)
